Results taken from PubChem BioAssay (Tox21).
Values without a mark were called inactive. A call without a number means that no potency is given here. Active and inactive are the calls of the source. Calls follow the shape of the full dose curve.

Experiment: qHTS assay to identify small molecule agonists of the sonic hedgehog signaling (Shh) pathway (AID 1259368);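 also: NIH/3T3-derived 3T3Gli1-Luc cells carrying a stable Gli1-driven firefly luciferase reporter; nearly all actives have a fitted effect of over 15% in size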
Details: NIH/3T3 Gli1-Luc reporter, luciferase, 24 h; series mostly up to 92.4 µM
Description: National Center for Advancing Translational Sciences [NCATS]
NIH Chemical Genomics Center [NCGC]
U.S. Environmental Protection Agency [EPA]
National Institutes of Environmental Health Sciences [NIEHS]
National Toxicology Program [NTP]
The sonic hedgehog (Shh) pathway is essential for normal embryonic development. Dysregulation of the Shh pathway can cause severe developmental defects in organs. Therefore chemicals that interfere with the pathway are potential developmental toxicants. A cell line designated 3T3Gli1-Luc (DMB/OARSA/CFSAN/FDA, Laurel, MD), a NIH/3T3 derived clone containing stably integrated Gli1-Luc reporter is used to detect chemical interference of the Shh pathway, by changes in the expression of the firefly Luc gene under the control of the Gli1 transcriptional response element. This cell line was used to screen Tox21 libraries for identifying and prioritizing the potential developmental toxicants that interfere Shh pathway.
3T3 Gli1-Luc cells were dispensed at 2,000 per well in 5uL of culture medium into white solid bottom 1536-well plates (Greiner Bio-One, Monroe, NC) using a Multidrop Combi (Thermo Scientific, Waltham, MA) dispenser. The assay plates were incubated at 37 C and 5% CO2 for 4hr, and then 23nL of compounds dissolved in DMSO and positive control were transferred using a Pintool station (Wako, San Diego, CA). The assay plates were incubated at 37C and 5% CO2 for 24hr. For luciferase read, 4uL of Amplite Luciferase reporter gene assay reagent (AAT Bioquest, Inc. Sunnyvale, CA) was added to each well of the assay plates using Flying Reagent Dispenser (FRD, Aurora Discovery, San Diego, CA) and incubated at room temperature for 30min. The luminescence signal was measured using a ViewLux plate reader (Perkin Elmer, Shelton, CT).

Row | Structure (SMILES) | Potency | activity change
1 | Cc1cc(Br)ccc1NC(=O)CCl | inactive | –
2 | Nc1ccc(N)c([N+](=O)[O-])c1 | inactive | –
3 | Cc1ccc(S(=O)(=O)C(I)I)cc1 | inactive | –
4 | CC(C)(C)c1cc(CCC(=O)OCCSCCOC(=O)CCc2cc(C(C)(C)C)c(O)c(C(C)(C)C)c2)cc(C(C)(C)C)c1O | inactive | –
5 | CCc1cccc(C)c1N(C(=O)CS(=O)(=O)O)C(C)COC (stereo not given) | inactive | –
6 | CCCCCN=C(N)N/N=C/c1c[nH]c2ccc(OC)cc12 | inactive | –
7 | CC(C)=NNC(N)=S | inactive | –
8 | CCCOC(=O)c1ccc(O)cc1 | inactive | –
9 | Cc1c(Cl)c(=O)oc2cc(O)ccc12 | inactive | –
10 | O=c1[nH]cccc1O | inactive | –
11 | O=[N+]([O-])c1ccc(CO)cc1 | inactive | –
12 | COCCC(=O)OC | inactive | –
13 | Clc1cccc(Cl)n1 | inactive | –
14 | CCCCCCCCOC(=O)c1cc(O)c(O)c(O)c1 | inactive | –
15 | CN1CC[C@H](c2c(O)cc(O)c3c(=O)cc(-c4ccccc4Cl)oc23)[C@H](O)C1 | inactive | –
16 | O=C(O)C[C@H](O)C[C@H](O)/C=C/c1c(C2CC2)nc2ccccc2c1-c1ccc(F)cc1 | – | -2.24% [at 18.9 µM, active compounds read high]
17 | O=C1OCc2ccccc21 | inactive | –
18 | C=C1CC[C@H]2O[C@]2(C)CC[C@@H]2[C@@H]1CC2(C)C | inactive | –
19 | CCN(CCC#N)c1ccc(N=Nc2ccc([N+](=O)[O-])cc2)cc1 | inactive | –
20 | CC(=O)CC(N)=O | inactive | –

Row | Structure (SMILES) | Potency | activity change
21 | O=[N+]([O-])c1ccc(O)c2ncccc12 | inactive | –
22 | COc1ccc2ccccc2c1 | inactive | –
23 | O=S(=O)(c1ccc(OCc2ccccc2)cc1)c1ccccc1O | inactive | –
24 | CSc1ccc(O)cc1C | inactive | –
25 | Oc1ccc2c(c1)CCC2 | inactive | –
26 | COc1c(Br)cc(Br)c(C)c1Br | inactive | –
27 | C=Cc1ccc(O)c(OC)c1 | inactive | –
28 | Cc1ccc2n[nH]nc2c1 | inactive | –
29 | CS(=O)(=O)c1ccc([C@@H](CC2CCCC2)C(=O)Nc2cnccn2)cc1Cl | inactive | –
30 | CN(C)CCOc1ccc(/C(=C(/CCCl)c2ccccc2)c2ccccc2)cc1 | inactive | –
31 | S=C1NC=NC2N=CNC12 (stereo not given) | inactive | –
32 | Cc1cccc(C)c1C | inactive | –
33 | CCOC(=O)OC(=O)OCC | inactive | –
34 | CC(=O)[C@]1(O)Cc2c(O)c3c(c(O)c2[C@@H](O[C@H]2C[C@H](N)[C@H](O)[C@H](C)O2)C1)C(=O)c1ccccc1C3=O | inactive | –
35 | CC1(C)[C@H](C(=O)OCc2cccc(Oc3ccccc3)c2)[C@@H]1C=C(Cl)Cl | inactive | –
36 | O=C(CCCCCCCCc1cccnc1)N1CCC(C=C(c2ccccc2)c2ccccc2)CC1 | inactive | –
37 | Nc1cc([N+](=O)[O-])ccc1Cl | inactive | –
38 | c1ccc(C[P+](c2ccccc2)(c2ccccc2)c2ccccc2)cc1 | inactive | –
39 | Cc1ccc(C2OC[C@@H]3OC(c4ccc(C)cc4)O[C@H]([C@H](O)CO)[C@@H]3O2)cc1 (stereo not given in full) | inactive | –
40 | C=CCc1cc(S(=O)(=O)c2ccc(O)c(CC=C)c2)ccc1O | inactive | –
